In PubChem BioAssay AID686996 (Broad Institute, 2013) one finds inhibition data, which are given here for 22 molecules.

Hit rate of the full screen: of about 350,000 compounds, about 1,900 (0.54%) were called active. The sample holds actives, similar compounds and a random draw of the others, so the mix is not that of the screen.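 Rule for the calls: active = mean inhibition across replicates at least about 35%, with every replicate also reaching that limit (limit read from the data); inconclusive = only one of the two criteria met; inactive = neither criterion met.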

For orientation: inhibition means the drop in the measured response relative to a control, in per cent.

Chain of Caspase-6 (Homo sapiens) (P55212 24-179 limits assumed): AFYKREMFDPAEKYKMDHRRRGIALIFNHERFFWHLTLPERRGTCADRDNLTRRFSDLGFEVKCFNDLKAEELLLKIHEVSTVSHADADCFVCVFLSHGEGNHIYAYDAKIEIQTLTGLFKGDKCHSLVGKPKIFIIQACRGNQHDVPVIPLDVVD
Chain of Caspase-6 (Homo sapiens) (P55212 194-293 limits assumed): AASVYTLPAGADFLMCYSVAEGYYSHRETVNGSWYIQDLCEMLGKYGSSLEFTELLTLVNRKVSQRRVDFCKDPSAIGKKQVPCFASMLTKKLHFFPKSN

The assay addresses Caspase-6 (Homo sapiens) (UniProt P55212). Briefly: inhibition of CASP6 peptide cleavage – biochemical, VEID-R110 fluorescence, single point, set 2, primary screen (AID 686996).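 Note: 0% = median of neutral control wells and 100% = no fluorescence left.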 Particulars: purified caspase-6, Z-VEID-R110 cleavage fluorescence; at 12.5 µM; stronger effect = higher value.
For `COc1ccc2c3c(n(C)c2c1)[C@H](CO)N(CC1CCCCC1)CC31CCN(Cc2nccs2)CC1`, the inhibition is -2.93% (inactive).

With `O=C(Nc1cccc(F)c1)c1coc(=O)c(Br)c1`, the inhibition was 51.7% (active).

As for `C[C@@H]1CCCCO[C@@H](CN(C)C(=O)Nc2ccc(C(F)(F)F)cc2)[C@H](C)CN([C@H](C)CO)C(=O)c2cc(NC(=O)c3ccccc3)ccc2O1`, the inhibition was -0.72% (inactive).

For `COCC(=O)N1[C@@H](CO)[C@H](c2ccccc2)C12CN(C(=O)NC1CCCCC1)C2`, the inhibition is -0.716% (inactive).

In the case of `Cc1ccccc1-c1ccc2c(c1)O[C@H](CN(C)Cc1ccc(C(=O)O)cc1)[C@@H](C)CN([C@H](C)CO)S2(=O)=O`, the inhibition is -3.25% (inactive).

As for `O=C(C[C@H]1CC[C@H]2[C@@H](COC[C@@H](O)CN2CC2CCOCC2)O1)NCc1ccc(Cl)cc1`, the inhibition is -3.23% (inactive).

In the case of `CO[C@H]1CN(C)C(=O)c2ccc(NS(=O)(=O)c3ccccc3)cc2OC[C@H](C)N(Cc2nccs2)C[C@@H]1C`, the inhibition was 0.023% (inactive).

Regarding `Cc1cc(C)cc(C(=O)NC2C(=O)N3C(C(=O)O)=C(CSc4nnc(C)s4)CSC23)c1` (configuration not stated), the inhibition was 9.95% (inactive).

Take `CCC(=O)N1[C@H](C(=O)OC)[C@@H](CO)[C@@H]2Cn3c(ccc(-c4cccc(F)c4)c3=O)[C@@H]21`: the inhibition was -0.171% (inactive).

With `Cc1ccc(S(=O)(=O)N[C@H](CO)C(C)C)cc1`, the inhibition is 1.4% (inactive).

For `COc1ccc(NC(=O)O[C@H]2[C@H](OC(=O)Nc3ccc4c(c3)OCO4)[C@@H](OC(=O)Nc3ccc4c(c3)OCO4)[C@@H](OC)O[C@@H]2CO)cc1`, the inhibition is -3.42% (inactive).

On to `CO[C@@H]1CN(C)C(=O)c2ccc(NS(=O)(=O)c3cccc(C)c3)cc2OC[C@@H](C)NC[C@H]1C`, for which the inhibition was -0.731% (inactive).

`COc1ccccc1-c1nnc(NC(=O)c2cccc(N3C(=O)CCC3=O)c2)o1`: the inhibition is 6.24% (inactive).

Turning to `Clc1ccccc1Nc1nc(NCc2cccs2)nc2ccsc12`, the inhibition is -2.77% (inactive).

For `CC1(C(=O)Nc2ccc3c(c2)OCCO3)CN(S(C)(=O)=O)CC(=O)N1Cc1cccc(F)c1` (configuration not stated), the inhibition was 1.36% (inactive).

For the molecule `C[C@H]1CN([C@@H](C)CO)C(=O)Cc2cc(NS(=O)(=O)c3ccccc3)ccc2O[C@@H]1CN(C)Cc1ccc(C(=O)Nc2ccccc2N)cc1`, the inhibition was 39.7% (active).

As to `CCOC(=O)C1=C(C(=O)OCC)C2N(Cc3ccc(C#N)cc3)c3ccccc3[C@@]23C[C@@H](C(=O)OC)N(S(=O)(=O)c2ccc(F)cc2)C3=N1` (some centres not stated), the inhibition is -0.093% (inactive).

In the case of `COc1ccc(Cl)cc1NC(=O)CCS(=O)(=O)c1cc2c(cc1C)NC(=O)CO2`, the inhibition is 0.689% (inactive).

Take `N#Cc1c(N2CCCCC2)nc(N)c2c(N)nc(SCC(=O)O)cc12`: the inhibition is 43.3% (active).

`C[C@@H](O)C#Cc1cnc2c(c1)C(=O)N([C@@H](C)CO)C[C@H](C)[C@@H](CN(C)CC1CCCCC1)O2`: the inhibition is 2.32% (inactive).

Take `O=C(O)C(c1ccccc1)N1C(=O)/C(=C\c2ccc(-c3cccc(Cl)c3)o2)SC1=S` (configuration not stated): the inhibition was 89.6% (active).

On to `CCS(=O)(=O)N1CC2(CN(Cc3cc(F)ccc3F)[C@@H](CO)c3c2c2ccc(OC)cc2n3C)C1`, for which the inhibition was -1.32% (inactive).
